According to a collection of fitness landscapes (doi:10.1126/science.1257360):
Whole data set: some 140,000 sequences, median “enrichment ratio after two sorts for PhoP signalling” near 0, cut for the highest 2% near 11. The sample as a whole holds a higher share of the highest values than the screen did.

B1: PhoQ; a variant is named by its letters at X, in order, P23837 (parent)
chain: MKKLLRLFFPLSLRVRFLLATAAVVLVLSLAYGMVALIGYSVSFDKTTFRLLRGESNLFYTLAKWENNKLHVELPENIDKQSPTMTLIYDENGQLLWAQRDVPWLMKMIQPDWLKSNGFHEIEADVNDTSLLLSGDHSIQQQLQEVREDDDDAEMTHSVAVNVYPATSRMPKLTIVVVDTIPVELKSSYMVWSWFIYVLSANLLLVIPLLWVAAWWSLRPIEALAKEVRELEEHNRELLNPATTRELTSLVRNLNRLLKSERERYDKYRTTLTDLTHSLKTPLXXLQXXLRSLRSEKMSVSDAEPVMLEQISRISQQIGYYLHRASMRGGTLLSRELHPVAPLLDNLTSALNKVYQRKGVNISLDISPEISFVGEQNDFVEVMGNVLDNACKYCLEFVEISARQTDEHLYIVVEDDGPGIPLSKREVIFDRGQRVDTLRPGQGVGLAVAREITEQYEGKIVAGESMLGGARMEVIFGRQHSAPKDE

Variants of: B1
Assay: enrichment ratio after two sorts for PhoP signalling (ratio (wild type AVST 3.29)); higher = more functional
Conditions: with PhoP (E. coli)

| Variant | enrichment ratio |
| --- | --- |
| LNPK | ≤ 0.25 |
| MELS | 9.24 |
| MELA | ≤ 0.25 |
| MKCS | ≤ 0.25 |
| DPCV | ≤ 0.25 |
| MEGM | ≤ 0.25 |
| DECV | 25.8 |
| NECS | ≤ 0.25 |
| MECS | 11.2 |
| MEWI | 24 |
| MERM | ≤ 0.25 |
| MECK | 27.3 |
| DECI | ≤ 0.25 |
| VHCY | ≤ 0.25 |
| MPCS | ≤ 0.25 |
| PKNK | ≤ 0.25 |
| PCQL | ≤ 0.25 |
| ICAL | 0.516 |
| STWD | ≤ 0.25 |
| TWLL | ≤ 0.25 |
| FYED | ≤ 0.25 |
| FVPW | ≤ 0.25 |
| NCRM | ≤ 0.25 |
| MMCV | 4.31 |
| MECI | 12.8 |
| NECV | ≤ 0.25 |

| Variant | enrichment ratio |
| --- | --- |
| MECA | 3 |
| MEGD | ≤ 0.25 |
| MECV | 18.2 |
| DNCI | ≤ 0.25 |
| VVVI | ≤ 0.25 |
| MDLY | ≤ 0.25 |
| TMFE | ≤ 0.25 |
| MWWC | ≤ 0.25 |
| SMAN | 6.01 |
| SMAY | 25.3 |
| SMAG | 11.3 |
| SMGD | 1.08 |
| SMAS | 11.6 |
| SMVG | 8.8 |
| SMAI | 13.5 |
| SMTG | 5.2 |
| SMGY | 7.3 |
| SMAT | 7.92 |
| SMYI | ≤ 0.25 |
| SMRY | ≤ 0.25 |
| HEDR | ≤ 0.25 |
| DAFY | ≤ 0.25 |
| QNHA | ≤ 0.25 |
| MIDS | ≤ 0.25 |
| PWKL | ≤ 0.25 |
| HVPL | ≤ 0.25 |

| Variant | enrichment ratio |
| --- | --- |
| VFFI | ≤ 0.25 |
| KESQ | ≤ 0.25 |
| HGIC | ≤ 0.25 |
| KKCM | ≤ 0.25 |
| MKCM | ≤ 0.25 |
| TKCM | 46.1 |
| AKCM | 15.6 |
| AICM | 6.05 |
| HKCM | ≤ 0.25 |
| SKKH | ≤ 0.25 |
| PYDF | ≤ 0.25 |
| MIQV | ≤ 0.25 |
| GAMG | ≤ 0.25 |
| VSLI | 14 |
| FALI | 15.1 |
| FALS | 8.07 |
| ISLA | ≤ 0.25 |
| RSLI | ≤ 0.25 |
| NSLI | 4.88 |
| ISLI | 11.2 |
| FALA | 5.9 |
| VSLA | 0.756 |
| MMLI | ≤ 0.25 |
| ISLT | 0.863 |
| TSLI | 11.8 |
| ENRC | ≤ 0.25 |

| Variant | enrichment ratio |
| --- | --- |
| VSCH | 2.85 |
| TYRA | ≤ 0.25 |
| DETW | ≤ 0.25 |
| WTDY | ≤ 0.25 |
| PCSF | ≤ 0.25 |
| NFAL | ≤ 0.25 |
| WRVV | ≤ 0.25 |
| KSLI | ≤ 0.25 |
| FCLI | 7.58 |
| FSLI | 12.9 |
| PMYI | ≤ 0.25 |
| HKIH | ≤ 0.25 |
| SCIH | 1.7 |
| TKIH | 15.7 |
| SQIH | 12.4 |
| SDIH | 2.15 |
| KKIH | ≤ 0.25 |
| GFSR | ≤ 0.25 |
| REWS | ≤ 0.25 |
| WQHV | ≤ 0.25 |
| ASQY | ≤ 0.25 |
| LEFA | 1.62 |
| LLWC | ≤ 0.25 |
| LRWC | ≤ 0.25 |
| LEFC | 12.9 |
| LEFP | ≤ 0.25 |

| Variant | enrichment ratio |
| --- | --- |
| LEWC | 17.6 |
| WGSE | ≤ 0.25 |
| FYLD | ≤ 0.25 |
| PSVE | ≤ 0.25 |
| TCQI | 15.2 |
| FCQI | ≤ 0.25 |
| TCII | ≤ 0.25 |
| TCQQ | 11.5 |
| KSWN | ≤ 0.25 |
| TCGQ | ≤ 0.25 |
| KCQI | ≤ 0.25 |
| TCQY | 31.4 |
| TCIS | ≤ 0.25 |
| KCQY | ≤ 0.25 |
| TCVQ | ≤ 0.25 |
| TCWN | 14.9 |
| SLAF | 8.18 |
| TQKA | ≤ 0.25 |
| TAWY | 6.15 |
| HCAS | ≤ 0.25 |
| TCQF | 6.94 |
| TCDN | ≤ 0.25 |
| TCEN | 0.333 |
| TCMN | 58.3 |
| TCVN | 2.66 |
| TCQN | 23 |

| Variant | enrichment ratio |
| --- | --- |
| TCQK | 14.2 |
| SCQA | ≤ 0.25 |
| TYMN | 0.285 |
| KCQA | ≤ 0.25 |
| TCQP | ≤ 0.25 |
| TCQA | 16.2 |
| MRIG | ≤ 0.25 |
| IPRI | ≤ 0.25 |
| IFEI | ≤ 0.25 |
| CNHC | ≤ 0.25 |
| QRMF | ≤ 0.25 |
| HTHA | ≤ 0.25 |
| FCQL | ≤ 0.25 |
| TCQL | 13.2 |
| KCQL | ≤ 0.25 |
| HESH | ≤ 0.25 |
| HEQP | ≤ 0.25 |
| HECS | 2.84 |
| HEQY | ≤ 0.25 |
| HEQV | 25.5 |
| HECV | 15.4 |
| HNSW | ≤ 0.25 |
| ERQE | ≤ 0.25 |
| SAFP | ≤ 0.25 |
| QGAG | ≤ 0.25 |
| QVAH | ≤ 0.25 |

| Variant | enrichment ratio |
| --- | --- |
| AGQL | 11.6 |
| GGQL | ≤ 0.25 |
| WIQL | ≤ 0.25 |
| AIQL | 11.7 |
| AQQL | ≤ 0.25 |
| CGQL | 14.3 |
| ADQL | ≤ 0.25 |
| TGQL | 5.01 |
| AKQL | ≤ 0.25 |
| MQGH | ≤ 0.25 |
| FDDD | ≤ 0.25 |
| AMFM | ≤ 0.25 |
| PNFI | ≤ 0.25 |
| KCCR | ≤ 0.25 |
| RQPM | ≤ 0.25 |
| IGQV | ≤ 0.25 |
| GHHN | ≤ 0.25 |
| PRDV | ≤ 0.25 |
| AKQG | ≤ 0.25 |
| SQQG | 6.66 |
| SEQG | 17.8 |
| AEQG | ≤ 0.25 |
| AQQG | 12.7 |
| SLQG | ≤ 0.25 |
| HAGM | ≤ 0.25 |
| HMVE | ≤ 0.25 |

| Variant | enrichment ratio |
| --- | --- |
| VFKE | ≤ 0.25 |
| HGRI | ≤ 0.25 |
| FPCA | ≤ 0.25 |
| GKQD | ≤ 0.25 |
| TAPI | ≤ 0.25 |
| MAHY | 20.2 |
| TAHY | 27.1 |
| KAHY | ≤ 0.25 |
| AHHY | ≤ 0.25 |
| NAHY | ≤ 0.25 |
| NMRM | ≤ 0.25 |
| NICT | ≤ 0.25 |
| RICT | ≤ 0.25 |
| SNCT | 8.8 |
| AHCT | ≤ 0.25 |
| AWCT | ≤ 0.25 |
| ANCT | 21 |
| AQCT | 20.8 |
| KACT | ≤ 0.25 |
| AACT | 12.4 |
| EQCT | ≤ 0.25 |
| YACT | 0.253 |
| AICT | 18 |
